Consider one compound from PubChem BioAssay AID2284092 (EPA ToxCast).

SMILES strings stand for the structures. The source made the active and inactive calls. Rule for the calls: active = hit-call score of the fitted dose curve at least 0.9, where 1 is the maximum; inactive = score below 0.9.

The target of this assay is Glycogen synthase kinase-3 beta (Homo sapiens) (UniProt P49841). Briefly: ERF_FR_ENZ_hGSK3b: Eurofins (ERF) Enzymatic Radiometric [Km ATP] KinaseProfiler LeadHunter Assay for human GSK3beta (GSK3B) CMGC Kinase. The method, then: ERF_FR_ENZ_hGSK3b is a biochemical, single-readout assay that uses extracted gene-proteins in a cell-free assay. Measurements were taken 1.5 hour after chemical dosing in a 96-well plate. See GSK3beta Human CMGC Kinase Enzymatic LANCE Assay [Km ATP], Cerep.ERF_FR_ENZ_hGSK3b is an assay component calculated from the ERF_FR_ENZ_hGSK3b assay. It is designed to measure enzyme activity using a type of enzyme reporter as detected by fluorescence intensity with LANCE technology.Data from the assay component ERF_FR_ENZ_hGSK3b was analyzed at the assay endpoint, ERF_FR_ENZ_hGSK3b, in the positive analysis fitting direction relative to DMSO as the negative control and baseline of activity. Using a type of enzyme reporter, loss-of-signal activity can be used to understand changes in enzymatic activity as they relate to gene GSK3B. To generalize the intended target to other relatable targets, this assay endpoint is annotated to the kinase intended target family, where the subfamily is serine/threonine kinase.
Chain of Glycogen synthase kinase-3 beta (Homo sapiens) (P49841 whole entry, looked up): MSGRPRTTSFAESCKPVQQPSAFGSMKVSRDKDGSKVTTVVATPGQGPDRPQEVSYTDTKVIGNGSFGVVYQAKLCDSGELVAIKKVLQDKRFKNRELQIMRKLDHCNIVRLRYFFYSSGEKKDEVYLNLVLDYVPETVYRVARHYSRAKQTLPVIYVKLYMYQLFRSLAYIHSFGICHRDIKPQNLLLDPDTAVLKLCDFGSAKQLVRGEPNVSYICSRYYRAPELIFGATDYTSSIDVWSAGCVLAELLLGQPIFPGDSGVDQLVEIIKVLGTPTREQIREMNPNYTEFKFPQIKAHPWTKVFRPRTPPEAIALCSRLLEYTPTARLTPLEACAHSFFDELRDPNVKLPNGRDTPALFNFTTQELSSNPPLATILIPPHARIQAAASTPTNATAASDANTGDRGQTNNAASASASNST
GSK3b (h) is incubated with 8 mM MOPS pH 7.0, 0.2 mM EDTA, 20 uM […](p) EDEEE (phospho GS2 peptide), 10 mM MgAcetate and [gamma-33P]-ATP (specific activity and concentration as required). The reaction is initiated by the addition of the Mg/ATP mix. After incubation for 40 minutes at room temperature, the reaction is stopped by the addition of phosphoric acid to a concentration of 0.5%. […]
Broadly, the AC50 is the midpoint of the concentration-response curve, whichever way the signal moves. In the case of `O=C(/C=C/c1ccc(O)cc1)CC(=O)/C=C/c1ccc(O)cc1`, the AC50 was 2140 nM (active).
